Laboratory results as given in PubChem BioAssay (NCATS).
Results filed as inconclusive are left out. Calls of active or inactive are those of the source. Unless noted, the call rests on the fitted dose curve; in most records, active means well fitted curve in the direction sought with a large enough effect; inconclusive means small, poorly fitted or top-dose-only effect, or another doubt; inactive means no such curve, though single readings can be large; an effect the other way counts as inactive or inconclusive.

Experiments:
[1] = molecular target: Rap guanine nucleotide exchange factor 4 (Homo sapiens) (UniProt Q8WZA2); assay: Confirmatory qHTS for antagonist of cAMP-regulated guanine nucleotide exchange factor 4 (EPAC2) (AID 1645885); settings: EPAC2 Rap1B-BODIPY-GDP exchange fluorescence, biochemical; series mostly up to 114 µM; further: potency means the concentration at half of the fitted maximal effect; nearly all actives have a fitted effect of over 25% in size
[2] = molecular target: Rap guanine nucleotide exchange factor 3 (Homo sapiens) (UniProt O95398); assay: Counterscreen qHTS for antagonist of cAMP-regulated guanine nucleotide exchange factor 3 (EPAC1) (AID 1645888); settings: Rap1B-BODIPY-GDP nucleotide exchange, fluorescence; series mostly up to 154 µM;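 further: fluorescence loss as bound BODIPY-GDP is released from Rap1B; % of control where 0% means no effect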
In short: (§1)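 Measured: fluorescence of BODIPY-GDP bound to Rap1B, which falls as exchange proceeds. Conditions include 50 uM competing GDP, 5 and 30 min reads, and a later cAMP challenge for antagonist detection.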

[3] = molecular target: Rap guanine nucleotide exchange factor 3 (Homo sapiens) (UniProt O95398); assay: Counterscreen qHTS for agonist of cAMP-regulated guanine nucleotide exchange factor 3 (EPAC1) (AID 1645889); settings: EPAC1 Rap1B-BODIPY-GDP exchange, fluorescence; series mostly up to 154 µM; further: % of control where 0% means no effect; nearly all actives have a fitted effect of over 40% in size
In short: as §1

[4] = molecular target: Pyruvate kinase (Leishmania mexicana) (UniProt Q27686); assay: qHTS Validation Assay for Inhibitors of Leishmania Mexicana Pyruvate Kinase (AID 945);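 further: 0% = DMSO only neutral control wells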; settings: purified L. mexicana pyruvate kinase, enzyme activity, E451W mutant enzyme; series mostly up to 57.5 µM
Pyruvate kinase (Leishmania mexicana), sequence (Q27686 2-499 E452W): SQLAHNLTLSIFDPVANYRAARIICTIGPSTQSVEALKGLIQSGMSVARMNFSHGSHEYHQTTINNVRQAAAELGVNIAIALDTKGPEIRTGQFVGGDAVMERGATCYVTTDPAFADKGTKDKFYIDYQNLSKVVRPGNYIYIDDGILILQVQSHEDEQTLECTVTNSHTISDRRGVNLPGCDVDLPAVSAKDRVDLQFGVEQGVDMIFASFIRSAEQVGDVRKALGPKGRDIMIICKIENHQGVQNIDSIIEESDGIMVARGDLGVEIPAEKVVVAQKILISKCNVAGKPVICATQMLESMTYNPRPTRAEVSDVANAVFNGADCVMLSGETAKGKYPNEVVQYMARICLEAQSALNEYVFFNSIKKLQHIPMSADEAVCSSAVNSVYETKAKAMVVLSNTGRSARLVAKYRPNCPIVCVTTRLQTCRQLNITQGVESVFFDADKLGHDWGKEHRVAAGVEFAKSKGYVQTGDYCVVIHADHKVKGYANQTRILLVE
In short: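 Compounds are tested as eight-point concentration series. Reactions contain 0.2 nM LmPYK E451W, 0.5 mM PEP, 0.1 mM ADP, 7 mM MgCl2 and 50 mM KCl at pH 7.2, run 1 h at room temperature, then read by PKLight luminescence.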

[5] = molecular target: ATP-dependent DNA helicase Q1 (Homo sapiens) (UniProt P46063); assay: qHTS Validation Assay for Inhibitors of RecQ-Like Dna Helicase 1 (RECQ1) (AID 2353); settings: recombinant RECQ1 helicase DNA unwinding assay; series mostly up to 25.6 µM; further: potency means the concentration at half of the fitted maximal effect
ATP-dependent DNA helicase Q1 (Homo sapiens), sequence (P46063 whole entry, looked up): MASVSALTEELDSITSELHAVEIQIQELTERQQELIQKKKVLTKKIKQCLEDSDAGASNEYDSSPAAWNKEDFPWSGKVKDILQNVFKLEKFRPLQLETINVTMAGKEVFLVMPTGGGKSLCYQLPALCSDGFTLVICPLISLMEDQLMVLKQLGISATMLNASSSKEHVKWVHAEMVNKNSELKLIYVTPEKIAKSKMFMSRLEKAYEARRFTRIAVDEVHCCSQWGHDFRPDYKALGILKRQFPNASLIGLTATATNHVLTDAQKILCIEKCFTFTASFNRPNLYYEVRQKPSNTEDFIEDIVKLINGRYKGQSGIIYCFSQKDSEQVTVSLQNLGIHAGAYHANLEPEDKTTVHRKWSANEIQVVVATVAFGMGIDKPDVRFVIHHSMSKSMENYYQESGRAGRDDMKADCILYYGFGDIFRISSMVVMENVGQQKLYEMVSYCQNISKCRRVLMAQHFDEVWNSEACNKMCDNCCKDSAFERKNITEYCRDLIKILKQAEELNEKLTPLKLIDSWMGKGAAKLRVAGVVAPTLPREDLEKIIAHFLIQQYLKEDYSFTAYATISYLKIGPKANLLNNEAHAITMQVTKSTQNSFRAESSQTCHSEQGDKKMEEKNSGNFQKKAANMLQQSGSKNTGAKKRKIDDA
In short: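 50 nM RECQ1T1 preincubated 15 min with compound in Tris pH 8.0 buffer with MgCl2, DTT, Tween-20 and 2.5 ug/ml poly(dI-dC); started with 200 nM TAMRA/BHQ-2 forked duplex and 2 mM ATP. Unwinding read as fluorescence (525/598 nm), two reads 2 h apart.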

[6] = molecular target: DNA polymerase III PolC-type (Bacillus subtilis (strain 168)) (UniProt P13267); assay: qHTS Validation Assay for the Inhibitors of DNA Replication in Gram-Positive Bacteria (AID 485295); settings: Gram-positive bacterial DNA replication assay; series mostly up to 57.1 µM; further: potency means the concentration at half of the fitted maximal effect
DNA polymerase III PolC-type (Bacillus subtilis (strain 168)), sequence (P13267 whole entry, looked up): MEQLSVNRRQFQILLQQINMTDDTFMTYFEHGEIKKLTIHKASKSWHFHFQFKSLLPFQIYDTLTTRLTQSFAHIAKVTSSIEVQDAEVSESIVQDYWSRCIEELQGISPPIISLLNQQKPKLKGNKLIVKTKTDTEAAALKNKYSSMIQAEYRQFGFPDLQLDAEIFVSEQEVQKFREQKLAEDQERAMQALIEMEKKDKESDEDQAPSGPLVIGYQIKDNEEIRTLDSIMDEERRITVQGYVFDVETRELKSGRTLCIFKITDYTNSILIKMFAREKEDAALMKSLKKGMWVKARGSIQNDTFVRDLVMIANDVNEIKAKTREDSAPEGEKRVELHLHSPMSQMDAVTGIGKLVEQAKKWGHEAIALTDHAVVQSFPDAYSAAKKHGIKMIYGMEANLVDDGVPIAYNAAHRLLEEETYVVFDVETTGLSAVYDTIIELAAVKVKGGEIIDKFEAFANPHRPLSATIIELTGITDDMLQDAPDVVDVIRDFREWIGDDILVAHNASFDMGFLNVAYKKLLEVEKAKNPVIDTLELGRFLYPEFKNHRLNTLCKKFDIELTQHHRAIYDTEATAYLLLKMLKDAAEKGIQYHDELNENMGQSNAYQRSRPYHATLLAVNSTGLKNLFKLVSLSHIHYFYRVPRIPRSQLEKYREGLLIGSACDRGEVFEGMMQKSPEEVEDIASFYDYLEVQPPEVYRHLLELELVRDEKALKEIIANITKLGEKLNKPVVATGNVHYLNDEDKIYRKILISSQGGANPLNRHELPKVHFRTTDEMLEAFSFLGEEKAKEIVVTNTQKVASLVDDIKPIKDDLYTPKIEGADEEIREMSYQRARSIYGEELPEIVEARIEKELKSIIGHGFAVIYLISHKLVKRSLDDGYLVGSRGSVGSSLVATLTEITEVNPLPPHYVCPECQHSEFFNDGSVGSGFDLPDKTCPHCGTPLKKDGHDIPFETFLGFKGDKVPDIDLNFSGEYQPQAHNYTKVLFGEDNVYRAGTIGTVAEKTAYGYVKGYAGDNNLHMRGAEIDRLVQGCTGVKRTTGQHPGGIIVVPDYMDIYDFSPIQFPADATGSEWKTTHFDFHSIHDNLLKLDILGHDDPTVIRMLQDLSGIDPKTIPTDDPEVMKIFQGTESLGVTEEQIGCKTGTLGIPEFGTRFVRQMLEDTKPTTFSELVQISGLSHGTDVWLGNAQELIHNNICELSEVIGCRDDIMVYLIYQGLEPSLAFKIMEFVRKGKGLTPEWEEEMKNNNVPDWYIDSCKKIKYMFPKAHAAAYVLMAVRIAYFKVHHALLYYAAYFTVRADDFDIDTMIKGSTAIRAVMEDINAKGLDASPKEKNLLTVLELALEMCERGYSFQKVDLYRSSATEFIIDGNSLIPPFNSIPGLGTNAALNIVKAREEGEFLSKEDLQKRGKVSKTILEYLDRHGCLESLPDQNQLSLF
In short: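 PicoGreen fluorescence (ex 480–485/em 535–540 nm) reports dsDNA synthesized on ssM13Gori template with dNTPs/NTPs. Enzyme: holoenzyme rebuilt from purified PolC, beta subunit, SSB and primase. Compound preincubated before substrate addition; RT throughout.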

[7] = Quantitative high throughput screen for delayed death inhibitors of the malarial parasite plastid, 48 hour incubation (AID 488752); settings: Plasmodium falciparum growth; series mostly up to 28.7 µM; further: potency means the concentration at half of the fitted maximal effect; nearly all actives have a fitted effect of over 65% in size
In short: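 Erythrocytes infected with firefly luciferase-expressing P. falciparum (2% hematocrit, 0.1% parasitemia) cultured with compound for 48 h at 37 C, 5% CO2, in RPMI 1640/0.5% Albumax. Growth inhibition read as loss of luminescence.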

[8] = molecular target: Peptidyl-prolyl cis-trans isomerase NIMA-interacting 1 (Homo sapiens) (UniProt Q13526); assay: qHTS Validation Assay to Find Inhibitors of Pin1 (AID 504536; active means well fitted inhibition curve with a large enough effect in the polarisation, with a control signal flat, not every such curve was filed as active; the % refers to the polarisation; further: potency means the concentration at half of the fitted maximal effect); settings: Pin1 fluorescence polarization peptide binding assay; series mostly up to 57.5 µM
Peptidyl-prolyl cis-trans isomerase NIMA-interacting 1 (Homo sapiens), sequence (Q13526 whole entry, looked up): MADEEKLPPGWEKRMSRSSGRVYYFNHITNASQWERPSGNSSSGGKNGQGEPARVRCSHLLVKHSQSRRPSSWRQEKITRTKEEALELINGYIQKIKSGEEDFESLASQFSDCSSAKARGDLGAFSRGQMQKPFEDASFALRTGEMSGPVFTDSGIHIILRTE
In short: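 Fluorescence polarization competition: compounds (titration) displace HiFluor-488-labeled Pin1-1b peptide from Pin1 (0.3 uM final) in pH 7.5 HEPES buffer with DTT, 10 min at room temperature; %Activity normalized to no-enzyme wells, curves fitted.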

[9] = molecular target: Phosphoglycerate kinase, glycosomal (Trypanosoma brucei brucei) (UniProt P07378); assay: qHTS Validation Assay to Find Inhibitors of Phosphoglycerate Kinase (AID 504547); settings: enzymatic PGK inhibition, coupled luminescence read-out; series mostly up to 57.5 µM; further: potency means the concentration at half of the fitted maximal effect
In short: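 Substrate/PGK mix plus compound; reaction started with GAPDH (100nM final) to form 1,3-BPG; 60 min RT; Kinase-Glo Plus 10 min; luminescence. TEA 100mM pH 7.6, MgCl2 5mM, Tween-20 0.01%.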

[10] = molecular target: Hexokinase-4 (Homo sapiens) + Glucokinase regulatory protein (Homo sapiens) (UniProt P35557+Q14397); assay: qHTS assay for inhibitors of recombinant human GCK-GKRP interaction: Diaphorase-coupled assay (AID 743205); settings: G6PDH/diaphorase resorufin fluorescence; series mostly up to 57.5 µM
Hexokinase-4 (Homo sapiens) + Glucokinase regulatory protein (Homo sapiens), sequence (P35557 whole entry, looked up): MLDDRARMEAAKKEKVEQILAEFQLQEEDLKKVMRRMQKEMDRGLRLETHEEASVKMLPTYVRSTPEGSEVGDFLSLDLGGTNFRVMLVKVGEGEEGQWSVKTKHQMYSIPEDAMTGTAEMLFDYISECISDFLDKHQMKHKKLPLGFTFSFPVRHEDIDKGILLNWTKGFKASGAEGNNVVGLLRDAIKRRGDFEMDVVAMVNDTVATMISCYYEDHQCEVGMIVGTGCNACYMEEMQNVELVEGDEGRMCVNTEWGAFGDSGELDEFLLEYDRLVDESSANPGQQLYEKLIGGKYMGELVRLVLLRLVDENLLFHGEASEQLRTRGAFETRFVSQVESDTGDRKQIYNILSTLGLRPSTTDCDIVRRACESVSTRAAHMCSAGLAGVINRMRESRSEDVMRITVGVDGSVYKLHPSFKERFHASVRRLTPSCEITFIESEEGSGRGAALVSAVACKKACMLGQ
Hexokinase-4 (Homo sapiens) + Glucokinase regulatory protein (Homo sapiens), sequence (Q14397 whole entry, looked up): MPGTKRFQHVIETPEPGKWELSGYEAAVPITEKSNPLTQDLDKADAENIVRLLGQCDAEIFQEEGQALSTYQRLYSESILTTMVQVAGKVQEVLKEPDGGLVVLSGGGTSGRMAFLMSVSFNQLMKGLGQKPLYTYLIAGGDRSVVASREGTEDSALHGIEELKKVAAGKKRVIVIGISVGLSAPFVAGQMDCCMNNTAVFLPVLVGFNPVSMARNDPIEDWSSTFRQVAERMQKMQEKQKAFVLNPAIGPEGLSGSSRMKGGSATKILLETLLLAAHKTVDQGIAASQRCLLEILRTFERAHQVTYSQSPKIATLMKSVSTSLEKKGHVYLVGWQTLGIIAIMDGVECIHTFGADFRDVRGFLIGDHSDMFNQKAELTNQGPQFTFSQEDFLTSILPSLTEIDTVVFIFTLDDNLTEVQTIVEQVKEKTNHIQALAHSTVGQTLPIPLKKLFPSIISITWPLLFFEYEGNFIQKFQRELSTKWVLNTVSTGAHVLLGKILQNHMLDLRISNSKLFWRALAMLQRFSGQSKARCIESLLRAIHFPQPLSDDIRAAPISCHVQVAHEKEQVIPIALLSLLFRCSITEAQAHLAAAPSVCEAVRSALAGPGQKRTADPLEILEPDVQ
In short: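 Resorufin fluorescence (525/590 nm), read each minute over 30 min, reports GCK activity coupled via G6PDH and diaphorase. Reaction: 10 nM GST-GCK, 10 nM FLAG-GKRP, 5 mM glucose, 0.4 mM ATP, 0.15 mM NADP+, 0.1 mM resazurin.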

[11] = HepG2 viability counterscreen (readout 2: ATP content) against the NCATS DSHEA and TCM libraries (AID 1794840); settings: ATP content luminescence; series mostly up to 46.6 µM;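 further: HepG2 cells exposed to substances for about 24 h; 0% is about no effect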
In short: (§2)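 1,000 HepG2 cells/well, 4 h attach; compounds ~24 h, 37C/5% CO2. Readout 1: GF-AFC 25 uM final, 30 min, fluorescence 380/510 nm. Readout 2: CellTiter-Glo, 30 min RT, luminescence.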

[12] = HepG2 viability counterscreen (readout 1: protease activity) against the NCATS DSHEA and TCM libraries (AID 1794841); settings: qHTS concentration series; series mostly up to 46.6 µM;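 further: cells exposed to compounds for about 24 h before the protease read; 0% is about no effect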
In short: as §2

[13] = molecular target: Cytochrome P450 2D6 (Homo sapiens) (UniProt P10635); assay: qHTS for inhibitors of CYP2D6 against the NCATS DSHEA and TCM libraries (AID 1919972); settings: CYP2D6 enzymatic inhibition, luminescence qHTS; series mostly up to 58.3 µM; further: on the % scale 0 is the no-effect control and ±100 the full control effect
In short: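 Luminescent P450-Glo read-out of CYP2D6 turnover of a luciferin substrate after NADPH-driven reaction of 30-45 min at room temperature. Compounds were first preincubated 15 min with enzyme at titrated concentrations; quinidine was the intraplate control.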

[14] = KB-3-1 P-gp reporter qHTS against the NCATS DSHEA and TCM libraries (AID 1919975); settings: KB-3-1 parental cells, CellTiter-Glo luminescence viability, 72 h; series mostly up to 44.5 µM; further: 0% is about no effect
In short: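 CellTiter-Glo luminescence viability readout; KB-3-1 parental cells, 500/well, attached ~4 h, then compound for ~72 h, 37C, 5% CO2. Bortezomib intraplate control.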

[15] = molecular target: Cytochrome P450 1A2 (Homo sapiens) (UniProt P05177); assay: qHTS for inhibitors of CYPIA2 against the NCATS DSHEA and TCM libraries (AID 1919976); settings: recombinant CYP1A2 enzyme activity, luminescence; series mostly up to 63.1 µM;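 further: light from luciferin formed by CYP1A2 from a pro-luciferin substrate; on the % scale 0 is the no-effect control and ±100 the full control effect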
Cytochrome P450 1A2 (Homo sapiens), sequence (P05177 whole entry, looked up): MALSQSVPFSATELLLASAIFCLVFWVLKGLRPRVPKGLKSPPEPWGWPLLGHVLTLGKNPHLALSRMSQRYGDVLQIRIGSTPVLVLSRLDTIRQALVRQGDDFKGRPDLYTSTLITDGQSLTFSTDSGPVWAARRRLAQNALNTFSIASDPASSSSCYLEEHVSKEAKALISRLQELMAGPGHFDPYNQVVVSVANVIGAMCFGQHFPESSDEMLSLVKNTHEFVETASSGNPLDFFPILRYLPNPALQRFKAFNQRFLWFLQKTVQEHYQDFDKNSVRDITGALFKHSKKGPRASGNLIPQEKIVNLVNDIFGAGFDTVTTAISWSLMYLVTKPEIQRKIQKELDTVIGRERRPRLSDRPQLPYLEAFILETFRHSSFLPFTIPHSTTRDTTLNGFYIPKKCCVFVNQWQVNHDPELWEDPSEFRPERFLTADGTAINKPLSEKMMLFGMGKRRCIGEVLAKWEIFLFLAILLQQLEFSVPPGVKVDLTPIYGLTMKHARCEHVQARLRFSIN
In short: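 Human CYP1A2 with pro-luciferin substrate (typically 100 mM KPO4), 15 min preincubation with compound, then 1x NADPH regeneration for 30-45 min at room temperature in the dark. Luciferin quantified by luciferase luminescence; furafylline intraplate control.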

[16] = qHTS Counterscreen for compound interference against the NCATS DSHEA and TCM libraries (AID 1919978); settings: firefly luciferase detection reagent interference, luminescence;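 further: compounds preincubated with 1 µM D-luciferin or buffer before detection reagent; % of control where 0% means no effect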
In short: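 Luminescence counterscreen for detection-kit interference: compounds at 19.5 nM–39.8 uM final, 15 min RT with 1 uM D-luciferin or buffer only; detection reagent added, 30 min RT, then read.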

[17] = Dual reporter qHTS for agonist of Pregnane X Receptor (hPXR) against the NCATS DSHEA and TCM libraries: Fluorescence readout (AID 1920058); settings: PXR dual reporter cells; series mostly up to 68.2 µM; further: 0% is about no effect
In short: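 hPXR-Luc HepG2 cells, 2000/well in charcoal-stripped serum, attached 5 h, dosed for ~24 h at 37 °C. Fluorescence read is CellTiter-Fluor viability (Ex/Em 405/540 nm); rifampicin positive, tetraoctyl ammonium bromide (92 µM) cytotoxicity controls.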

[18] = molecular target: Nuclear receptor subfamily 1 group I member 2 (Homo sapiens) (UniProt O75469); assay: Dual reporter qHTS for agonist of Pregnane X Receptor (hPXR) against the NCATS DSHEA and TCM libraries: Luminescence readout (AID 1920059); settings: hPXR dual reporter cells, luciferase luminescence agonist; series mostly up to 68.2 µM; further: 0% is about no effect
Nuclear receptor subfamily 1 group I member 2 (Homo sapiens), sequence (O75469 whole entry, looked up): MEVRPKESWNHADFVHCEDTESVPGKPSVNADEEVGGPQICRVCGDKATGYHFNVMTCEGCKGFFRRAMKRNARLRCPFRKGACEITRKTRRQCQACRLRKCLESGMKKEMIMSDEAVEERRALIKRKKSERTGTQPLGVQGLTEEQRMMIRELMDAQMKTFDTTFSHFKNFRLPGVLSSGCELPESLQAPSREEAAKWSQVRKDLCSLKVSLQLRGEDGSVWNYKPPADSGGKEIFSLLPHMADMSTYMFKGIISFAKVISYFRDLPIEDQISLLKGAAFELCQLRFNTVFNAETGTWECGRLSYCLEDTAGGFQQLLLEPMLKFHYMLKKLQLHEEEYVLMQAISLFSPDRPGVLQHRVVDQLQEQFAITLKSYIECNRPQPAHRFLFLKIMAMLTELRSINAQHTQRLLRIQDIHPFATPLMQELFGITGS
In short: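 hPXR-LucHepG2 cells in phenol red-free DMEM with 5% charcoal-stripped FBS, 2000 cells/well, attached 5 h, then exposed 24 h at 37C to compounds; rifampicin as positive agonist control (2.8 nM–92 uM). Luciferase luminescence read.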

[19] = molecular target: Nuclear receptor subfamily 1 group I member 2 (Homo sapiens) (UniProt O75469); assay: Dual reporter qHTS for antagonist of Pregnane X Receptor (hPXR) against the NCATS DSHEA and TCM libraries: Luminescence Readout (AID 1920060); settings: hPXR dual reporter cells, luciferase luminescence, antagonist mode; series mostly up to 68.2 µM; further: 0% is about no effect
In short: (§3)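 Rifampicin-stimulated (2 uM final) hPXR-luciferase HepG2 cells were treated for 24 h with DSNP/TCM substances. Viability came from CellTiter-Fluor fluorescence, reporter activity from ONE-Glo luminescence.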

[20] = Dual reporter qHTS for antagonist of Pregnane X Receptor (hPXR) against the NCATS DSHEA and TCM libraries: Fluorescence Readout (AID 1920061); settings: PXR dual reporter cells, antagonist mode; series mostly up to 68.2 µM; further: 0% is about no effect
In short: as §3

CC(C)COC(=O)c1ccccc1C(=O)OCC(C)C
active: Potency [1] 37.9 µM
inactive: outcome [2] | outcome [3]

N#C/C(=C\c1ccc(O)c(O)c1)C(=O)NCCCNC(=O)/C(C#N)=C/c1ccc(O)c(O)c1
inactive: outcome [4] | outcome [10]
active: Potency [5] 0.447 µM | Potency [6] 21.2 µM | Potency [7] 10.4 µM | Potency [8] 0.849 µM | Potency [9] 1.9 µM

C=C(C)[C@@H]1CC=C(C=O)CC1
inactive: outcome [11] | outcome [12] | outcome [13] | outcome [14] | Potency [15] | max response [16] -1.03% | outcome [17] | outcome [18] | outcome [19] | outcome [20]
